From PubChem
A549 viability – Nrf2 qHTS screen for inhibitors: counterscreen for cytotoxicity. A549 ARE-Fluc cells, CellTiter-Fluor viability, 18-24 h. Potency, µM (highest dose often 46 µM), for the others: at the highest dose activity change, negative = cytotoxicity, hits mostly inhibitors. 390,000 compounds, 0.16% hits; also: potency is read from the fitted curve at half-maximal effect; % is scaled to controls: 0 for no effect and ±100 for the full control effect
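Cytotoxicity counterscreen: CellTiter-Fluor fluorescence was measured in A549 ARE_Fluc cells after 18-24 h of compound exposure in a concentration series. The subsequent BugLite luminescent read reports ARE-luciferase activity.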
Nrf2 inh – Nrf2 qHTS screen for inhibitors; A549 ARE-Fluc reporter, luciferase luminescence, 18-24 h; Potency, µM (titrated, usually from 46 µM), inactives show at the top dose activity change, negative = inhibition, hits mostly inhibitors; 360,000 compounds, 2.1% hits; also: potency is read from the fitted curve at half-maximal effect; % is scaled to controls: 0 for no effect and ±100 for the full control effect; nearly all actives have a fitted effect of over 60% in size
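Nrf2 activity is the BugLite luminescence, read 15 min after reagent at room temperature, following CellTiter-Fluor cytotoxicity readout (30 min, 37C). Compound titrations were applied for 18-24 h to 5000 A549 ARE_Fluc cells/well in 5% FBS OPTI-MEM.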
Mito fusion yeast – qHTS Assay for Small Molecule Inhibitors of Mitochondrial Division or Activators of Mitochondrial Fusion; S. cerevisiae fusion-defective mutant growth rescue, CellTiterGlo 48 h; Potency, µM (titrated, usually from 46.1 µM), for the others: at the top dose growth rescue (activation), actives largely listed as activators; 320,000 compounds, 0.23% hits; AID 485298, 2010; also: potency is read from the fitted curve at half-maximal effect; % of control where 0% means no effect; nearly all actives have a fitted effect of over 45% in size
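Yeast fusion mutant, YPEG (non-fermentable carbon), compound, 48 h at 37C non-permissive; CellTiterGlo added, 10 min RT, luminescence read. Rescued growth = division inhibition.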
miR-21 reporter – qHTS Assay for Modulators of miRNAs and/orActivators of miR-21. HeLa miR-21 FLuc reporter, luciferase, 48 h. Potency, µM (doses to about 38.3 µM), without a hit: at the top dose activity change, positive = activation, usual class: activators. 340,000 tested, under 10 active. AID 2288, 2010;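 also: % of control where 0% means no effect; miR-21 action dims this reporter so a rising signal means less miR-21 action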
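HeLa cells endogenously expressing miR-21, stably carrying CMV-driven firefly luciferase with a downstream miR-21 binding site, 2000 cells/well. Titrations up to approximately 40 uM, 48 hours; luciferase luminescence read.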
Nrf2 ARE act – qHTS of Nrf2 Activators | 410,000 compounds, 0.31% hits | Potency, µM (titrated, usually from 46.1 µM), for the others: top-dose activation, actives largely listed as activators | AREc32 ARE-luciferase reporter (MCF7-derived line), luminescence, 24 h; also: potency is read from the fitted curve at half-maximal effect; % of control where 0% means no effect; nearly all actives have a fitted effect of over 65% in size
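Steps: seed AREc32_Fluc cells (1000/well, 5% FBS OPTI-MEM); incubate overnight at 37 deg C; add 23 nL compound; incubate 24 hr; add Steady-Glo; hold 30 min RT; read luminescence.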
Glioma ERSR ind – qHTS for Inducers of the Endoplasmic Reticulum Stress Response (ERSR) in Human Glioma: qHTS. 420,000 compounds, 0.02% hits. Potency, µM, inactives show at the top dose activation, hits mostly activators. U87-MG GRP78 promoter luciferase reporter, 16 h; also: potency is read from the fitted curve at half-maximal effect; series mostly up to about 76 µM; % of control where 0% means no effect; nearly all actives have a fitted effect of over 35% in size
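Stably transfected U87-MG glioma cells carrying a GRP78-based luciferase sensor; 16 h compound incubation. Luminescence end-point read 10 min after Bright-Glo addition at room temperature.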
Starred values were filed as active, the others as inactive; ? = inconclusive; . = not tested or not shown; [ ] = remark or other dose. Rows were chosen to be rich in hits. Some 2.3% of all compounds tested hit in one or more screens of this group. Calls follow the shape of the dose curve; as a rule, active = well fitted curve in the direction sought with a large enough effect; inconclusive = small, poorly fitted or top-dose-only effect, or another doubt; inactive = no such curve, though single readings can be large; an effect the other way counts as inactive or inconclusive.

SMILES	A549 viability	Nrf2 inh	Mito fusion yeast	miR-21 reporter	Nrf2 ARE act	Glioma ERSR ind
O=S(=O)(c1cccs1)N1CCN(CCOc2ccc(Cl)cc2)CC1	-24%	15µM*	1%	.	-1%	-2%
O=C(Nc1ncnc2c1C(c1ccccc1)c1c(ccc3ccccc13)O2)c1ccccc1 (configuration not stated)	?	?	.	.	8%	-3%
CC(C)(C)c1ccc(-c2noc(CCC(=O)Nc3cccnc3)n2)cc1	-2%	0.26µM*	31%	?	-2%	-9%
O=C(NC(Cc1c[nH]c2ccccc12)C(=O)O)c1ccc(F)cc1 (configuration not stated)	0%	-1%	17%	2%	0%	-2%
Fc1ccc2[nH]c3c(Cl)ncnc3c2c1	-1%	4%	-19%	19%	14%	-1%
O=C(Nc1ccc(S(=O)(=O)N2CCCCC2)cc1)c1ccc(Cl)nc1	-12%	18µM*	.	.	0%	-3%
O=C1CN(S(=O)(=O)c2cc(Cl)ccc2Cl)CCN1	-1%	-21%	-6%	-9%	0%	-2%
COc1cccc(NC(=O)CCCn2c(=O)c3cccn3c3cccnc32)c1	-2%	?	.	-19%	1%	-4%
Cc1nc(Nc2nc3ccccc3o2)nc2c1CCCC2	-2%	?	.	.	.	.
O=C(Nc1ccc(F)cc1)c1cc(S(=O)(=O)N2CCCCC2)ccc1F	0%	-3%	-16%	11%	0%	-1%
O=C(COc1ccccc1F)Nc1ccc2nc(SCC(=O)N3CCCC3)sc2c1	-14%	?	.	8%	7%	-3%
COc1ccc(/C=N/NC(=O)c2ccncc2)cc1CN1CCN(c2ccc(F)cc2)CC1	8%	-5%	?	-4%	-1%	-7%
Cc1cc(S(=O)(=O)N2CCc3ccccc3C2)ccc1F	3%	-13%	0%	0%	3%	-4%
CCN(CCNC(=O)C1CCN(S(=O)(=O)c2c(C)noc2C)CC1)c1ccccc1	1%	-6%	12%	-3%	0%	-2%
Cc1ccc(S(=O)(=O)Nc2nc3ccccc3nc2Nc2cccc(S(=O)(=O)N3CCCC3)c2)cc1	-13%	9.2µM*	5%	5%	-1%	2%
Cn1c(CCN2CCN(c3ccccn3)CC2)nc2cc(NC(=O)COc3ccccc3)ccc21	-4%	23µM*	-8%	22%	6%	-2%
Cc1ccc(-n2ncc3c(NCc4cccnc4)ncnc32)c(C)c1	-13%	9.2µM*	6%	-1%	0%	-4%
COc1ccc(NC(=O)CCC(=O)c2cccs2)cc1S(=O)(=O)Nc1ccc(Cl)cc1	-1%	8%	-14%	20%	0%	1%
CC(NC(=O)C12CC3CC(CC(C3)C1)C2)C(=O)NN=Cc1ccc([N+](=O)[O-])o1 (configuration not stated)	-13%	?	.	.	7%	-1%
Cc1oc(=O)c(NC(=O)c2ccccc2)cc1C(=O)c1ccccc1	.	19%	-4%	22%	?	?
Cc1ccc(CN2CC(C(=O)Nc3ccc(C)c(S(=O)(=O)N4CCCCC4)c3)CC2=O)cc1 (configuration not stated)	?	21µM*	.	.	0%	-3%
O=C(Cc1c(Cl)cccc1Cl)Nc1ccncc1Cl	1%	?	1%	0%	0%	-3%
CC(C)=CCC/C(C)=C/CNC(=O)C[C@H]1C[C@H](C(=O)N(C(C)C)C(C)C)[C@@]2(C)c3[nH]c4cc(CCC(=O)N(C)C)ccc4c3CCN2C1=O	-24%	21µM*	.	.	-1%	13%
CCn1c(COc2c(C)cccc2C)nnc1SCC(=O)N1CCN(c2ccccc2)CC1	?	18µM*	-3%	27%	3%	-5%
CCn1c(CNC(=O)c2cc(OC)c(OC)c(OC)c2)cc2ccccc21	1%	21µM*	1%	18%	1%	-4%
SMILES	A549 viability	Nrf2 inh	Mito fusion yeast	miR-21 reporter	Nrf2 ARE act	Glioma ERSR ind
O=C(CCNS(=O)(=O)c1cccc2nsnc12)N1CCN(c2ccccn2)CC1	.	.	2%	-1%	.	.
O=C(Cc1ccc(Cl)cc1Cl)Nc1ccncc1Cl	2%	9.2µM*	-2%	13%	0%	-6%
NNc1nc(-c2ccccc2)cc(-c2ccccc2)n1	-3%	9.2µM*	13%	6%	-1%	-3%
COc1cccc(/C=N/Nc2ncnc3scc(-c4ccccc4)c23)c1OC	10%[1.84 µM]	13µM*	8%	1%	13%	-2%
CC(C)CCNC(=O)c1cccc(S(=O)(=O)N2CCc3ccccc32)c1	2%	-1%	5%	12%	0%	-2%
CC(C)N(C(=O)[C@H]1C[C@H](CC(=O)NCc2ccco2)C(=O)N2CCc3c([nH]c4cc(-c5ccco5)ccc34)[C@]12C)C(C)C	-19%	15µM*	.	.	4%	-1%
CC(=O)N1c2ccc(S(=O)(=O)N3CCC(C(=O)Nc4ccccn4)CC3)cc2CC1C (configuration not stated)	-6%	18µM*	4%	16%	-1%	3%
CCOC(=O)N1CCN(c2ncnc3c2[nH]c2ccc(OC)cc23)CC1	-10%	?	-2%	2%	3%	-3%
CCOc1cc(Br)c(CN2C(=O)NC3(CCCCCC3)C2=O)cc1OCC	?	21µM*	-6%	18%	3%	-3%
N#CC(c1cccc(Cl)c1)c1ccc2c(C(F)(F)F)cc(C(F)(F)F)nc2n1 (configuration not stated)	6.5µM*	.	3%	?	16%	-8%
CC(C)Oc1ccc(Cn2c(-c3ccco3)n[nH]c2=S)cc1	0%	6%	24%	-41%	0%	0%
CCC1=C(CC2NCCc3ccccc32)CC2c3cc(OC)c(OC)cc3CCN2C1 (configuration not stated)	7.3µM*	3.7µM*	.	.	-1%	-5%
C=CCC1CCCCC12NC(=O)NC2=O (configuration not stated)	-5%	-14%	1%	7%	-1%	-4%
COc1cccc(N2CCN(CC(=O)c3c(C)[nH]c4ccccc34)CC2)c1	?	12µM*	3%	0%	4%	-5%
CSc1ccc(/C=C/c2cc(=O)c3ccccc3[nH]2)cc1	2%	-15%	7%	-27%	4%[9.22 µM]	6%
O=C(COCc1cc(-c2cccs2)on1)Nc1cc(Cl)ccc1O	0%	-11%	.	3%	3.5µM*	-6%
Cc1cc(=O)[nH]c(N/N=C/c2ccccn2)n1	-7%	-4%	-9%	10%	0%	-2%
